Assay outcomes (PubChem)
CHOP inh – inhibitors of CHOP induction in ER stress response; actives 3.8% (n = 220,000); CHO-K1 CHOP-promoter luciferase, tunicamycin-induced, 15-18 h; inhibition, % at 10 µM; AID 2732;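 active = compounds that reduced the stress-induced luciferase reporter signal by more than about 70% of percent inhibition, limit read from the data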;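 note: 0% = tunicamycin plus vehicle and 100% = wells without tunicamycin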
Arbovirus anti – blocks arbovirus infection. arbovirus infection cell-based antiviral screen. inhibition, % at 10 µM. actives 0.37% (n = 200,000); in the data active = inhibition above about 30%
WT yeast gro inh – growth inhibition of WT yeast, mitochondrial fusion screen | mitochondrial fusion phenotypic screen, WT strain | actives 2.1% (n = 190,000) | inhibition, % at 10 µM; in the data active = inhibition above about 58%; tested in S. cerevisiae
L major viab – Leishmania major promastigote growth inhibition | Leishmania major promastigotes, resazurin fluorescence viability | inhibition, % at 10 µM | actives 9% (n = 200,000); in the data active = inhibition above about 50%;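 note: promastigotes grown with compound for 44 hours at 28 °C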
Numbers without * were called inactive; . = no result given. An excerpt weighted towards active compounds, which were near 12% of everything screened.

SMILES | CHOP inh | Arbovirus anti | WT yeast gro inh | L major viab
CCCCNC(=O)C(c1ccc(OCC(=O)OC)c(C(=O)OC)c1)N(CCc1c[nH]c2ccccc12)C(=O)CCCCCN1C(=O)NC(c2ccc(-c3ccccc3)cc2)C(C(=O)OCc2ccccc2)=C1C (centres undefined) | 12 | . | . | .
CC(C)c1ccccc1NC(=S)NC1CCN(Cc2ccccc2)CC1 | 8 | -9 | 3 | 74*
CCc1sc(C(=O)Nc2ccccc2N2CCOCC2)cc1C | 36 | 15 | 28 | 4
CCC(C)(C)n1nnnc1C(c1cccnc1)N1CCCc2ccccc21 (centres undefined) | 27 | -7 | -1 | 45
O=c1c2ccccc2c(C=NCCCN2CCOCC2)c(O)n1Cc1ccccc1 | 1 | -7 | 12 | 34
CC(=Nc1cccc(C)c1)c1sc2ccccc2c1O | 77* | -1 | -8 | 1
CSCCC1COC(c2cccs2)=N1 (centres undefined) | 3 | 1 | 3 | 0
CNCc1ccccc1OCc1ccccc1F | 31 | -10 | -6 | 8
N#Cc1cc2cc3c(cc2nc1SCC(=O)OC1CCCCC1)OCO3 | 79* | 0 | -4 | -1
CCCNC(=O)CSc1nnc(-c2ccccc2Br)n1-c1cccc(C(F)(F)F)c1 | 8 | -2 | -9 | 79*
O=C(Nc1ccc2oc(-c3ccccc3F)nc2c1)c1ccc2c(c1)OCCO2 | -9 | -24 | 25 | 66*
COc1cc2c(cc1NC(=S)Nc1cccc(C(F)(F)F)c1)oc1ccccc12 | 71* | -8 | 64* | 7
O=C(N/N=C/C=C\c1ccco1)c1ccccn1 | -41 | . | . | .
C=CC(N)CCC(=O)O (centres undefined) | 91* | . | . | .
COc1cc2c(cc1OC)CN(C(=O)c1ccc(S(=O)(=O)N(C)c3ccccc3)cc1)CC2 | 39 | 20 | 3 | 99*
COC(=O)c1sccc1NC(=O)CC1C(=O)NCCN1C(=O)c1ccc(N(C)C)cc1 (centres undefined) | 5 | . | . | .
CS(=O)(=O)C1=NSC2=NC(=O)/C(=C\c3ccc(-c4ccccc4)o3)C(=N)N21 | -15 | 60* | -1 | 41
Fc1ccc(C2c3cccn3CCN2C(=S)Nc2cccc(Br)c2)cc1 (centres undefined) | 1 | -18 | 86* | 41
CS(=O)(=O)c1ccc(C(=O)N2CCN(Cc3ccccc3)CC2)cc1 | 0 | -1 | 3 | -3
Cc1ccc2cc(CN(Cc3ccc4c(c3)OCO4)Cc3nnnn3Cc3ccco3)c(=O)[nH]c2c1C | 53 | -18 | 16 | 68*
O=C1COc2ccc(C(=O)COC(=O)CNC(=O)C3CCCCC3)cc2N1 | 2 | 9 | -11 | -7
Nc1[nH]n(-c2ccccc2)c(=O)c1N=Nc1ccccc1[N+](=O)[O-] | -2 | -11 | 3 | -4
CC(C)OC(=O)c1cccnc1N1CCN(c2ccc(F)cc2)CC1 | 78* | 5 | 19 | 7
O=c1cc(-c2ccccc2)nc(SCCOc2ccccc2Cl)[nH]1 | 74* | 16 | 3 | -4
CN(CC(O)COc1ccc(S(=O)(=O)N2CCOCC2)cc1)C1CCCCC1 (centres undefined) | 10 | 2 | -1 | 97*
SMILES | CHOP inh | Arbovirus anti | WT yeast gro inh | L major viab
Cc1ccc(Cn2nc(C)c(NC(=O)CCCn3nc(C)c([N+](=O)[O-])c3C)c2C)cc1 | 24 | 6 | -2 | 52*
O=c1[nH]c(CSc2ccccn2)nc2c1oc1ccccc12 | 8 | -8 | 21 | -7
O=C(COC(=O)c1cccs1)Nc1ccccc1[N+](=O)[O-] | 9 | 6 | 4 | 2
CCOC(=O)c1c(NC(=O)CN2CCOCC2)sc(C(=O)NC)c1C | 16 | 0 | 15 | 5
CCN(CC)C(=O)C1CCCN(Cc2cccc(Oc3ccccc3)c2)C1 (centres undefined) | 2 | . | . | .
O=C(NCCc1ccccc1)C1CCN(Cc2ccccc2F)CC1 | -8 | -5 | -53 | 71*
CCN1CCCC1CNC(=O)c1cc2c(-c3cccc(OC)c3)nn(C)c2s1 (centres undefined) | . | -2 | 1 | 82*
O=C(O)c1ccc(-c2nc(-c3ccccc3)cs2)cc1 | -23 | 5 | -17 | -5
CN(C)S(=O)(=O)c1ccc(C(=O)Nc2nnc(SCc3cccc(F)c3)s2)cc1 | -7 | -5 | 10 | 52*
Cc1ccc2c(c1)NC(=O)C(CC(=O)NCCCN1CCN(c3cc(Cl)ccc3C)CC1)O2 (centres undefined) | 79* | -40 | 8 | 8
COc1cc(C2CC(=O)N(c3ccc(C)cc3)C(=O)C2)cc(OC)c1OC | -17 | . | . | .
O=C(C(=O)N1CCN(c2ccc(F)cc2)CC1)N1CCCCC1 | -5 | -1 | -9 | -6
CCOC(=O)c1cnc(Nc2nc3ccccc3o2)nc1CSc1ncccn1 | . | . | . | -2
O=c1c2ccccc2c(C=NCCCN2CCOCC2)c(O)n1Cc1ccc2c(c1)OCO2 | -4 | 7 | -8 | 86*
O=C(NC(=S)N1CCN(c2ccc(F)cc2)CC1)C12CC3CC(CC(C3)C1)C2 | 35 | 3 | 19 | 80*
CCN(CC)S(=O)(=O)c1cccc(-c2n[nH]c(=S)n2Cc2ccccc2)c1 | -18 | 0 | -6 | 100*
CC1(C)NC(=O)N(CC(=O)OCC(=O)Nc2cc(S(=O)(=O)N3CCCCC3)ccc2Cl)C1=O | 79* | -2 | 2 | 70*
COc1ccc(/C=C/C(=O)Nc2ccccc2C(=O)O)cc1 | -22 | 51* | -1 | -4
CN(Cc1ccccc1)c1nc(N)c([N+](=O)[O-])c(NCc2ccccc2)n1 | 69 | 36* | 6 | 9
CC(C)CC(c1nnnn1Cc1ccco1)N1CCN(c2cccc(Cl)c2)CC1 (centres undefined) | 13 | -15 | 33 | -2
COc1cccc(OCCCCCCN2CCOCC2)c1 | 41 | -15 | 12 | 100*
CC1=CC(=C(C#N)c2nc3ccccc3s2)C=C(C)N1CC1CCCO1 (centres undefined) | -56 | 2 | -3 | -9
COc1cccc(-c2csc(N3CCN(C(=S)Nc4ccc(Cl)cc4)CC3)n2)c1 | 71* | 1 | 43 | 79*
Cc1ccc(NC(=O)Nc2cnccn2)cc1Cl | 9 | 0 | -8 | 2
COc1cc(C)c(NC(c2ccccc2)c2ccccc2)cc1OC | 11 | -6 | 53 | 91*
SMILES | CHOP inh | Arbovirus anti | WT yeast gro inh | L major viab
N#CCOC(=O)c1c2c(nc3ccccc13)CCC2 | 10 | 10 | 3 | -8
O=C(CC1C(=O)NCCN1Cc1ccc(-c2ccccc2)cc1)NCCCn1ccnc1 (centres undefined) | 14 | . | . | .
CC12CCC(C(=O)NCc3ccccc3Cl)(CC1=O)C2(C)C (centres undefined) | 0 | 18 | -24 | -1
COc1ccc(C(=O)n2ccc(C)n2)cc1Br | -1 | 1 | 6 | -3
COc1cc(NC(=O)c2ccco2)c(OC)cc1NC(=O)CCC(=O)Nc1cc(C)cc(C)c1 | 76* | 15 | 16 | 4
COc1ccc(C(=O)NC(=S)N(Cc2ccccc2)Cc2ccccc2)cc1 | -4 | -18 | 71 | 90*
CCN(CC)S(=O)(=O)c1ccc(OC)c(NC(=O)CSc2cc(C)ccc2C)c1 | 25 | 3 | 29 | 73*
C/C(=N\NC(=O)c1cccc(F)c1)c1ccc(Br)s1 | -31 | -27 | 11 | 6
O=C(NCc1ccc2[nH]c3c(c2c1)CCCC3)N1CCOCC1 | 27 | 0 | 14 | 6
COc1ccc(S(=O)(=O)Nc2ccc(CC#N)cc2)cc1 | 2 | 6 | 0 | -4
